Experimental data published in PubChem BioAssay (NCI).
About 83,000 compounds went through this panel and 20% of them were active in at least one assay; those are over-represented in the sample as a whole.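 Negative percent growth values reflect cell death: -40 means 40% of the cells present at the start died, and -100 means all died.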 Calls of active or inactive are those of the source. The calls were made as follows: active = growth percent below 10; inactive = the rest.

System: SNB-19 CNS
Experiment: NCI-60 one-dose screen, 48 h (100 = growth as untreated, 0 = no growth, -100 = all killed)
Conditions: 10 µM unless noted

Structure (SMILES) | growth
CCN(CC)CCOc1ccccc1-n1c(C)ccc1-c1ccccc1 | 102% (inactive)
Cn1cc(-c2csc(-c3c[nH]c4ncccc34)n2)c2cc(Br)cnc21 | 50.5% (inactive)
COc1ccc(/C=C2\NC(=S)NC2=O)cc1 | 109% (inactive)
Nc1ccccc1-c1ccc([N+](=O)[O-])cc1 | 67.3% (inactive)
Cc1cc(NC(=O)c2ccc(N)cc2)ccc1N=Nc1ccc2c(O)c(N=Nc3ccc(Cl)c(S(=O)(=O)O)c3)c(S(=O)(=O)O)cc2c1 | 105% (inactive)
CC[N+](CC)(CCOCCOCC[N+](CC)(CC)Cc1ccc([N+](=O)[O-])cc1)Cc1ccc([N+](=O)[O-])cc1 | 101% (inactive)
CCC(c1ccccc1)c1noc(CCN(CC)CC)n1 (stereo not given) | 105% (inactive)
CC(=O)Nc1ccc2c(c1)Cc1c(F)c(F)c(F)c(F)c1-2 | 90.3% (inactive)
OC(Cc1cccnc1)c1ccccc1 (stereo not given) | 98.9% (inactive)
C/C(=N/N=C(N)N)c1ccc(N)cc1 | 96.3% (inactive)
O=C(O)c1ccccc1C(=O)OC1CCCC2CCCC21 (stereo not given) | 104% (inactive)
CN1CCCC1c1cccnc1 (stereo not given) | 105% (inactive)
COc1c(O)cc2oc3cc(O)c(CC=C(C)C)c(O)c3c(=O)c2c1C/C=C(\C)CCC=C(C)C | 80.5% (inactive)
Nc1nc(SCc2ccccc2Cl)c(-c2ccccc2)c(SCc2ccccc2Cl)n1 | 116% (inactive)
CO[C@H]1/C=C/O[C@@]2(C)Oc3c(C)c(O)c4c(O)c(c(/C=N/N5C(C)CN(Cc6ccccc6)CC5C)c(O)c4c3C2=O)NC(=O)/C(C)=C\C=C\[C@H](C)[C@H](O)[C@@H](C)[C@@H](O)[C@@H](C)[C@H](OC(C)=O)[C@@H]1C (stereo not given in full) | 97.8% (inactive)
